PubChem BioAssay AID1159580 (chemical genetic matrix, 2015)
“And” between values parts separate entries of the source, which are not always exact repeats. Identical values can stand only once. In all, about 5,500 compounds went through this assay and about 2,000 (36%) were called active. Not shown: some 18% with an inconclusive outcome. Cut-off read from the data, not from the text of the source: active = normalized growth mostly below about 0.91 (no sharp cut-off); inconclusive = no clear call, values can overlap the other calls; inactive = mostly above about 0.92. This is one part of the list.

Experiment: chemical genetic growth profiling, strain panel (AID 1159580);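 note: tested at 20 µM; growth read once vehicle control cultures reached saturation at 30 °C; 1 = growth at the plate median or of vehicle wells; lower values mean less growth of the strain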
Settings: growth OD

Measured: normalized growth

Nc1nc(N)c2nc(CNc3ccc(C(=O)NC(CCC(=O)O)C(=O)O)cc3)cnc2n1 (stereo unspecified)
inactive: S. cerevisiae deletion strains, locus YKL009W, strain mrt4, stronger effect = lower value 0.972 | S. cerevisiae deletion strains, locus YKL068W, stronger effect = lower value 0.981 | S. cerevisiae deletion strains, locus YKL085W, strain MDH1 (second series), stronger effect = lower value 0.986 | S. cerevisiae deletion strains, locus YKL085W, strain MDH1, stronger effect = lower value 0.986 | S. cerevisiae deletion strains, locus YKL160W, strain elf1, stronger effect = lower value 0.968 | S. cerevisiae deletion strains, locus YKL190W, strain CNB1, stronger effect = lower value 1.01 | S. cerevisiae deletion strains, locus YKR001C, strain vps1, stronger effect = lower value 0.989 | S. cerevisiae deletion strains, locus YKR026C, strain gcn3, stronger effect = lower value 0.997 | S. cerevisiae deletion strains, locus YKR091W, strain srl3, stronger effect = lower value 0.99 | S. cerevisiae deletion strains, locus YLL001W, strain dnm1, stronger effect = lower value 0.941 | S. cerevisiae deletion strains, locus YLL026W, stronger effect = lower value 0.996 | S. cerevisiae deletion strains, locus YLL041C, strain sdh2, stronger effect = lower value 0.971 | S. cerevisiae deletion strains, locus YLR027C, strain aat2, stronger effect = lower value 1 | S. cerevisiae deletion strains, locus YLR039C, strain RIC1, stronger effect = lower value 1.01 | S. cerevisiae deletion strains, locus YLR058C, strain SHM2, stronger effect = lower value 1 | S. cerevisiae deletion strains, locus YLR102C, strain apc9, stronger effect = lower value 0.972 | S. cerevisiae deletion strains, locus YLR221C, strain rsa3, stronger effect = lower value 1.06 | S. cerevisiae deletion strains, locus YLR258W, strain gsy2, stronger effect = lower value 0.974 | S. cerevisiae deletion strains, locus YLR262C, strain YPT6 (second series), stronger effect = lower value 1.03 | S. cerevisiae deletion strains, locus YLR262C, strain YPT6, stronger effect = lower value 0.952 | S. cerevisiae deletion strains, locus YLR268W, strain sec22, stronger effect = lower value 0.977 | S. cerevisiae deletion strains, locus YLR320W, strain mms22, stronger effect = lower value 1.05 | S. cerevisiae deletion strains, locus YLR330W, strain CHS5, stronger effect = lower value 1.01 | S. cerevisiae deletion strains, locus YLR342W, strain FKS1 (second series), stronger effect = lower value 1.07 | S. cerevisiae deletion strains, locus YLR342W, strain FKS1, stronger effect = lower value 1.01 | S. cerevisiae deletion strains, locus YLR357W, strain rsc2, stronger effect = lower value 0.963 | S. cerevisiae deletion strains, locus YLR370C, strain arc18, stronger effect = lower value 0.99 | S. cerevisiae deletion strains, locus YLR371W, strain rom2, stronger effect = lower value 0.973 | S. cerevisiae deletion strains, locus YLR384C, strain iki3, stronger effect = lower value 0.988 | S. cerevisiae deletion strains, locus YLR418C, strain cdc73, stronger effect = lower value 1.02 | S. cerevisiae deletion strains, locus YML016C, strain PPZ1, stronger effect = lower value 0.992 | S. cerevisiae deletion strains, locus YML032C, strain rad52, stronger effect = lower value 1.01 | S. cerevisiae deletion strains, locus YML120C, strain ndi1, stronger effect = lower value 0.979 | S. cerevisiae deletion strains, locus YML124C, strain tub3, stronger effect = lower value 0.988 | S. cerevisiae deletion strains, locus YMR058W, strain fet3, stronger effect = lower value 0.984 | S. cerevisiae deletion strains, locus YMR078C, strain ctf18, stronger effect = lower value 0.974 | S. cerevisiae deletion strains, locus YMR125W, strain sto1, stronger effect = lower value 0.967 | S. cerevisiae deletion strains, locus YMR129W, stronger effect = lower value 1 | S. cerevisiae deletion strains, locus YMR205C, strain PFK2, stronger effect = lower value 0.965 | S. cerevisiae deletion strains, locus YMR223W, strain ubp8, stronger effect = lower value 0.989 | S. cerevisiae deletion strains, locus YMR231W, strain pep5, stronger effect = lower value 1 | S. cerevisiae deletion strains, locus YMR263W, strain SAP30, stronger effect = lower value 0.99 and 1 | S. cerevisiae deletion strains, locus YMR307W, strain GAS1, stronger effect = lower value 1.16 | S. cerevisiae deletion strains, locus YNL067W, strain RPL9B, stronger effect = lower value 0.975 | S. cerevisiae deletion strains, locus YNL071W, strain lat1, stronger effect = lower value 0.998 | S. cerevisiae deletion strains, locus YNL128W, strain TEP1, stronger effect = lower value 1 | S. cerevisiae deletion strains, locus YNL153C, strain GIM3, stronger effect = lower value 1 | S. cerevisiae deletion strains, locus YNL175C, strain NOP13, stronger effect = lower value 0.989 | S. cerevisiae deletion strains, locus YNL197C, strain WHI3, stronger effect = lower value 0.956 | S. cerevisiae deletion strains, locus YNL209W, strain ssb2, stronger effect = lower value 0.987 | S. cerevisiae deletion strains, locus YNL224C, strain SQS1, stronger effect = lower value 0.981 | S. cerevisiae deletion strains, locus YNL233W, strain BNI4, stronger effect = lower value 1.01 | S. cerevisiae deletion strains, locus YNL248C, strain rpa49, stronger effect = lower value 1.02 | S. cerevisiae deletion strains, locus YNL250W, strain rad50, stronger effect = lower value 0.945 | S. cerevisiae deletion strains, locus YNL271C, strain bni1, stronger effect = lower value 0.984 | S. cerevisiae deletion strains, locus YNL298W, strain CLA4, stronger effect = lower value 0.995 | S. cerevisiae deletion strains, locus YNL307C, strain MCK1, stronger effect = lower value 0.977 | S. cerevisiae deletion strains, locus YNL322C, strain KRE1 (second series), stronger effect = lower value 0.976 | S. cerevisiae deletion strains, locus YNL322C, strain KRE1, stronger effect = lower value 0.998 and 1.01 | S. cerevisiae deletion strains, locus YNR049C, strain mso1, stronger effect = lower value 0.987 | S. cerevisiae deletion strains, locus YNR052C, strain pop2, stronger effect = lower value 0.991 | S. cerevisiae deletion strains, locus YOL006C, strain TOP1, stronger effect = lower value 0.981 | S. cerevisiae deletion strains, locus YOL012C, strain htz1 0.761 | S. cerevisiae deletion strains, locus YOL147C, strain pex11, stronger effect = lower value 0.998 | S. cerevisiae deletion strains, locus YOR001W, strain rrp6, stronger effect = lower value 1.01 | S. cerevisiae deletion strains, locus YOR061W, strain CKA2, stronger effect = lower value 0.99 | S. cerevisiae deletion strains, locus YOR069W, strain VPS5, stronger effect = lower value 0.992 | S. cerevisiae deletion strains, locus YOR070C, strain gyp1, stronger effect = lower value 0.997 | S. cerevisiae deletion strains, locus YOR080W, strain dia2, stronger effect = lower value 1.01 | S. cerevisiae deletion strains, locus YOR083W, strain WHI5 (second series), stronger effect = lower value 1 | S. cerevisiae deletion strains, locus YOR083W, strain WHI5, stronger effect = lower value 0.967 | S. cerevisiae deletion strains, locus YOR106W, strain vam3, stronger effect = lower value 0.94 | S. cerevisiae deletion strains, locus YOR136W, strain idh2, stronger effect = lower value 0.994 | S. cerevisiae deletion strains, locus YOR144C, strain elg1, stronger effect = lower value 1 | S. cerevisiae deletion strains, locus YOR184W, strain ser1, stronger effect = lower value 0.99 | S. cerevisiae deletion strains, locus YOR265W, strain rbl2, stronger effect = lower value 0.989 | S. cerevisiae deletion strains, locus YOR270C, strain vph1, stronger effect = lower value 1.05 | S. cerevisiae deletion strains, locus YOR290C, strain snf2, stronger effect = lower value 0.933 | S. cerevisiae deletion strains, locus YOR316C, strain cot1, stronger effect = lower value 0.986 | S. cerevisiae deletion strains, locus YPL051W, strain arl3, stronger effect = lower value 1 | S. cerevisiae deletion strains, locus YPL055C, strain LGE1, stronger effect = lower value 1.02 and 0.989 | S. cerevisiae deletion strains, locus YPL078C, strain atp4, stronger effect = lower value 0.955 | S. cerevisiae deletion strains, locus YPL106C, strain sse1, stronger effect = lower value 0.956 | S. cerevisiae deletion strains, locus YPL240C, strain hsp82, stronger effect = lower value 0.992 | S. cerevisiae deletion strains, locus YPL241C, strain CIN2, stronger effect = lower value 1.01 | S. cerevisiae deletion strains, locus YPR119W, strain clb2, stronger effect = lower value 0.987 | S. cerevisiae deletion strains, locus YPR141C, strain kar3, stronger effect = lower value 0.98 | S. cerevisiae deletion strains, locus YPR163C, strain tif3, stronger effect = lower value 1 | S. cerevisiae deletion strains, locus YPR167C, strain met16, stronger effect = lower value 0.989 | S. cerevisiae deletion strains, strain wtn01, stronger effect = lower value 0.965 | S. cerevisiae strains, strain wild type, stronger effect = lower value 1.01
